This is one part of a sample in which the strongest signals are shown more often than they occur.
Tests used:
Assay in all cases: glycan array binding signal (z-score within array); higher = stronger binding
Conditions in all cases: glycan notation: IUPAC condensed, linker removed
[1] = target: Fuc(a1-2)Gal(b1-3)GalNAc(b1-3)Gal
How it was run: (§1)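 Arrays were curated from the Consortium for Functional Glycomics database, 3228 in total, and kept only where the protein sequence was available. Binding is expressed as a within-array Z-score. This score was averaged across arrays of the same protein sequence at different concentrations or buffers and across linkers, and negative values can be read as non-binding.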

[2] = target: Fuc(a1-2)Gal(b1-3)GlcNAc(b1-2)Man(a1-3)[Fuc(a1-2)Gal(b1-3)GlcNAc(b1-2)Man(a1-6)]Man(b1-4)GlcNAc(b1-4)[Fuc(a1-6)]GlcNAc
How it was run: as §1

[3] = target: Fuc(a1-2)Gal(b1-4)[Fuc(a1-3)]GlcNAc(b1-3)[Neu5Ac(a2-6)Gal(b1-4)GlcNAc(b1-6)]Gal(b1-4)Glc
How it was run: as §1

[4] = target: Fuc(a1-2)Gal6S(b1-4)Glc6S
How it was run: as §1

[5] = target: Fuc(a1-2)[Gal(a1-3)]Gal(b1-3)GlcNAc(b1-2)Man(a1-3)[Fuc(a1-2)[Gal(a1-3)]Gal(b1-3)GlcNAc(b1-2)Man(a1-6)]Man(b1-4)GlcNAc(b1-4)GlcNAc
How it was run: as §1

[6] = target: Fuc(a1-2)[Gal(a1-3)]Gal(b1-3)GlcNAc(b1-2)Man(a1-3)[Fuc(a1-2)[Gal(a1-3)]Gal(b1-3)GlcNAc(b1-2)Man(a1-6)]Man(b1-4)GlcNAc(b1-4)[Fuc(a1-6)]GlcNAc
How it was run: as §1

[7] = target: Fuc(a1-2)[Gal(a1-3)]Gal(b1-4)[Fuc(a1-3)]GlcNAc(b1-3)GalNAc
How it was run: as §1

[8] = target: Fuc(a1-2)[GalNAc(a1-3)]Gal(b1-4)Glc
How it was run: as §1

[9] = target: Fuc(a1-3)[Gal(b1-4)]GlcNAc
How it was run: as §1

[10] = target: Fuc(a1-3)[GalNAc(b1-4)]GlcNAc6S
How it was run: as §1

[11] = target: Fuc(b1-3)GlcNAc
How it was run: as §1

[12] = target: Gal(a1-3)Gal(b1-4)GlcNAc(b1-3)GalNAc
How it was run: as §1

[13] = target: Gal(a1-3)Gal(b1-4)[Fuc(a1-3)]GlcNAc(b1-2)Man(a1-3)[Gal(a1-3)Gal(b1-4)[Fuc(a1-3)]GlcNAc(b1-2)Man(a1-6)]Man(b1-4)GlcNAc(b1-4)GlcNAc
How it was run: as §1

[14] = target: Gal(a1-4)Gal(b1-3)GlcNAc(b1-2)Man(a1-3)[Gal(a1-4)Gal(b1-3)GlcNAc(b1-2)Man(a1-6)]Man(b1-4)GlcNAc(b1-4)GlcNAc
How it was run: as §1

[15] = target: Gal(a1-4)Gal(b1-4)GlcNAc(b1-3)Gal(b1-4)Glc
How it was run: as §1

[16] = target: Gal(b1-3)Gal(b1-4)GlcNAc
How it was run: as §1

[17] = target: Gal(b1-3)GalNAc(b1-3)Gal
How it was run: as §1

[18] = target: Gal(b1-3)GalNAc(b1-4)Gal(b1-4)Glc
How it was run: as §1

[19] = target: Gal(b1-3)GlcNAc(b1-2)Man
How it was run: as §1

[20] = target: Gal(b1-3)GlcNAc(b1-3)Gal(b1-4)GlcNAc(b1-2)[Gal(b1-3)GlcNAc(b1-3)Gal(b1-4)GlcNAc(b1-6)]Man(a1-6)[Gal(b1-3)GlcNAc(b1-3)Gal(b1-4)GlcNAc(b1-2)Man(a1-3)]Man(b1-4)GlcNAc(b1-4)[Fuc(a1-6)]GlcNAc
How it was run: as §1

[21] = target: Gal(b1-3)GlcNAc(b1-3)GalNAc
How it was run: as §1

[22] = target: Gal(b1-3)[Neu5Ac(b2-6)]GalNAc
How it was run: as §1

[23] = target: Gal(b1-4)GalNAc(b1-3)[Fuc(a1-2)]Gal(b1-4)GlcNAc
How it was run: as §1

[24] = target: Gal(b1-4)Glc6S
How it was run: as §1

[25] = target: Gal(b1-4)GlcNAc(b1-2)[Gal(b1-4)GlcNAc(b1-4)]Man(a1-3)[Gal(b1-4)GlcNAc(b1-2)[Gal(b1-4)GlcNAc(b1-6)]Man(a1-6)]Man(b1-4)GlcNAc(b1-4)GlcNAc
How it was run: as §1

[26] = target: Gal(b1-4)GlcNAc(b1-3)Gal(b1-4)GlcNAc(b1-2)Man(a1-3)[Gal(b1-4)GlcNAc(b1-3)Gal(b1-4)GlcNAc(b1-2)Man(a1-6)]Man(b1-4)GlcNAc(b1-4)[Fuc(a1-6)]GlcNAc
How it was run: as §1

[27] = target: Gal(b1-4)GlcNAc(b1-3)Gal(b1-4)GlcNAc(b1-3)Gal(b1-4)GlcNAc(b1-3)Gal(b1-4)GlcNAc(b1-3)Gal(b1-4)GlcNAc(b1-2)[Gal(b1-4)GlcNAc(b1-3)Gal(b1-4)GlcNAc(b1-3)Gal(b1-4)GlcNAc(b1-3)Gal(b1-4)GlcNAc(b1-3)Gal(b1-4)GlcNAc(b1-6)]Man(a1-6)[Gal(b1-4)GlcNAc(b1-3)Gal(b1-4)GlcNAc(b1-3)Gal(b1-4)GlcNAc(b1-3)Gal(b1-4)GlcNAc(b1-3)Gal(b1-4)GlcNAc(b1-2)Man(a1-3)]Man(b1-4)GlcNAc(b1-4)[Fuc(a1-6)]GlcNAc
How it was run: as §1

[28] = target: Gal(b1-4)GlcNAc(b1-3)[Fuc(a1-3)GlcNAc(b1-6)]Gal(b1-4)Glc
How it was run: as §1

[29] = target: Gal(b1-4)GlcNAc(b1-6)Gal(b1-4)GlcNAc
How it was run: as §1

[30] = target: Gal3S(b1-4)Glc
How it was run: as §1

[31] = target: Gal3S(b1-4)[Fuc(a1-3)]GlcNAc6S
How it was run: as §1

[32] = target: Gal3S6S(b1-4)GlcNAc6S
How it was run: as §1

[33] = target: Gal6S(b1-3)GlcNAc6S
How it was run: as §1

[34] = target: GalNAc(b1-3)Gal
How it was run: as §1

[35] = target: GalNAc(b1-4)GlcNAc
How it was run: as §1

[36] = target: Glc(a1-6)Glc(a1-6)Glc
How it was run: as §1

[37] = target: GlcNAc(b1-2)[GlcNAc(b1-4)]Man(a1-3)[GlcNAc(b1-4)][GlcNAc(b1-2)[GlcNAc(b1-6)]Man(a1-6)]Man(b1-4)GlcNAc(b1-4)[Fuc(a1-6)]GlcNAc
How it was run: as §1

[38] = target: GlcNAc(b1-2)[GlcNAc(b1-6)]Man(a1-6)[GlcNAc(b1-2)Man(a1-3)]Man(b1-4)GlcNAc(b1-4)[Fuc(a1-6)]GlcNAc
How it was run: as §1

[39] = target: GlcNAc(b1-3)Fuc
How it was run: as §1

[40] = target: GlcNAc(b1-3)Gal(b1-4)GlcNAc(b1-3)Gal(b1-4)GlcNAc(b1-2)[GlcNAc(b1-3)Gal(b1-4)GlcNAc(b1-3)Gal(b1-4)GlcNAc(b1-6)]Man(a1-6)[GlcNAc(b1-3)Gal(b1-4)GlcNAc(b1-3)Gal(b1-4)GlcNAc(b1-2)Man(a1-3)]Man(b1-4)GlcNAc(b1-4)[Fuc(a1-6)]GlcNAc
How it was run: as §1

[41] = target: GlcNAc(b1-3)Gal(b1-4)GlcNAc(b1-3)Gal(b1-4)GlcNAc(b1-3)Gal(b1-4)GlcNAc(b1-3)Gal(b1-4)GlcNAc(b1-2)Man(a1-3)[GlcNAc(b1-3)Gal(b1-4)GlcNAc(b1-3)Gal(b1-4)GlcNAc(b1-3)Gal(b1-4)GlcNAc(b1-3)Gal(b1-4)GlcNAc(b1-2)Man(a1-6)]Man(b1-4)GlcNAc(b1-4)GlcNAc
How it was run: as §1

[42] = target: Man(a1-2)Man(a1-6)[Man(a1-3)]Man(a1-6)[Man(a1-2)Man(a1-2)Man(a1-3)]Man
How it was run: as §1

[43] = target: Man(a1-3)[Man(a1-6)]Man(a1-6)[Man(a1-3)]Man(b1-4)GlcNAc(b1-4)GlcNAc
How it was run: as §1

[44] = target: Man(a1-6)Man
How it was run: as §1

[45] = target: Neu5Ac(a2-3)Gal(b1-3)GlcNAc(b1-6)GalNAc
How it was run: as §1

[46] = target: Neu5Ac(a2-3)Gal(b1-3)[Fuc(a1-4)]GlcNAc
How it was run: as §1

[47] = target: Neu5Ac(a2-3)GalNAc(b1-4)GlcNAc
How it was run: as §1

[48] = target: Neu5Ac(a2-3)[GalNAc(b1-4)]Gal(b1-4)GlcNAc(b1-3)GalNAc
How it was run: as §1

[49] = target: Neu5Ac(a2-6)Gal(b1-4)GlcNAc(b1-2)Man
How it was run: as §1

[50] = target: Neu5Ac(a2-6)Gal(b1-4)GlcNAc(b1-2)Man(a1-3)Man(b1-4)GlcNAc(b1-4)GlcNAc
How it was run: as §1

[51] = target: Neu5Ac(a2-6)Gal(b1-4)GlcNAc(b1-2)Man(a1-6)[GlcNAc(b1-2)Man(a1-3)]Man(b1-4)GlcNAc(b1-4)GlcNAc
How it was run: as §1

[52] = target: Neu5Ac(a2-6)Gal(b1-4)GlcNAc(b1-2)Man(a1-6)[Man(a1-3)]Man(b1-4)GlcNAc(b1-4)GlcNAc
How it was run: as §1

[53] = target: Neu5Ac(a2-6)Gal(b1-4)GlcNAc(b1-3)GalNAc
How it was run: as §1

[54] = target: Neu5Ac(a2-6)GlcNAc(b1-4)GlcNAc(b1-4)GlcNAc
How it was run: as §1

B1: FimA-N3 (Actinomyces oris) (protein)
chain: MHHHHHHSSGVDLGTENLYFQSNAGLQGAQFQLYKAKNAYANTCSNEKEGAPIAINGQTTLTTDAQGAIDIKGLFISDSIDGADRDNQVNAMERCYVLVETKAPAGYVLPAGNGAATPVKVKAGEETTDN
B1 was tested, and the “glycan array binding signal (z-score)” value [1] was 5.62, the “glycan array binding signal (z-score)” value [2] was -0.196 and the “glycan array binding signal (z-score)” value [3] was -0.472. The “glycan array binding signal (z-score)” value [4] was 0.307, the “glycan array binding signal (z-score)” value [5] was -0.378 and the “glycan array binding signal (z-score)” value [6] was -0.364. For the same binder, the “glycan array binding signal (z-score)” value [7] was 0.505, the “glycan array binding signal (z-score)” value [8] was -0.493 and the “glycan array binding signal (z-score)” value [9] was -0.369. The “glycan array binding signal (z-score)” value [10] was 4.08, the “glycan array binding signal (z-score)” value [11] was -0.128 and the “glycan array binding signal (z-score)” value [12] was 0.243. The “glycan array binding signal (z-score)” value [13] was -0.667, the “glycan array binding signal (z-score)” value [14] was -0.264 and the “glycan array binding signal (z-score)” value [15] was -0.388. For the same binder, the “glycan array binding signal (z-score)” value [16] was 0.999, the “glycan array binding signal (z-score)” value [17] was -0.367 and the “glycan array binding signal (z-score)” value [18] was 3.23. The “glycan array binding signal (z-score)” value [19] was -0.37, the “glycan array binding signal (z-score)” value [20] was 2.94 and the “glycan array binding signal (z-score)” value [21] was -0.259. The “glycan array binding signal (z-score)” value [22] was -0.563, the “glycan array binding signal (z-score)” value [23] was -0.587 and the “glycan array binding signal (z-score)” value [24] was -0.058. The “glycan array binding signal (z-score)” value [25] was -0.618, the “glycan array binding signal (z-score)” value [26] was -0.021 and the “glycan array binding signal (z-score)” value [27] was 4.26. For the same binder, the “glycan array binding signal (z-score)” value [28] was -0.038, the “glycan array binding signal (z-score)” value [29] was -0.237 and the “glycan array binding signal (z-score)” value [30] was 0.681. For the same binder, the “glycan array binding signal (z-score)” value [31] was 4.34, the “glycan array binding signal (z-score)” value [32] was -0.339 and the “glycan array binding signal (z-score)” value [33] was -0.446. For the same binder, the “glycan array binding signal (z-score)” value [34] was 2.63, the “glycan array binding signal (z-score)” value [35] was -0.022 and the “glycan array binding signal (z-score)” value [36] was -0.527. For the same binder, the “glycan array binding signal (z-score)” value [37] was -0.394, the “glycan array binding signal (z-score)” value [38] was -0.252 and the “glycan array binding signal (z-score)” value [39] was 3.03. The “glycan array binding signal (z-score)” value [40] was 0.202, the “glycan array binding signal (z-score)” value [41] was -0.047 and the “glycan array binding signal (z-score)” value [42] was -0.315. For the same binder, the “glycan array binding signal (z-score)” value [43] was -0.253, the “glycan array binding signal (z-score)” value [44] was 3.05 and the “glycan array binding signal (z-score)” value [45] was 0.038. The “glycan array binding signal (z-score)” value [46] was 15.7, the “glycan array binding signal (z-score)” value [47] was -0.492 and the “glycan array binding signal (z-score)” value [48] was -0.212. For the same binder, the “glycan array binding signal (z-score)” value [49] was -0.531, the “glycan array binding signal (z-score)” value [50] was -0.045 and the “glycan array binding signal (z-score)” value [51] was 0.223. The “glycan array binding signal (z-score)” value [52] was 0.03, the “glycan array binding signal (z-score)” value [53] was -0.16 and the “glycan array binding signal (z-score)” value [54] was 2.65.
